Inconclusive results are not listed. Entries that show only a call come without a potency. Calls of active or inactive are those of the source. Calls follow the shape of the dose curve; as a rule, active = well fitted cell-killing curve with a large enough effect in the repeat runs; inconclusive = weak or mixed curves, or effect the other way; inactive = no such curve, though single readings can be large or run the other way.

A short description of the experiment: qHTS assay for identifying genotoxic compounds that show differential cytotoxicity against isogenic chicken DT40 cell lines with known DNA damage response pathways - Rev3 mutant cell line (AID 743014). Also: nearly all actives have a fitted effect of over 55% in size. The settings on record: chicken DT40 Rev3-/- viability, CellTiter-Glo, 40 h; series mostly up to 68.4 µM. The text has this:
National Center for Advancing Translational Sciences [NCATS]
NIH Chemical Genomics Center [NCGC]
U.S. Environmental Protection Agency [EPA]
National Institutes of Environmental Health Sciences [NIEHS]
National Toxicology Program [NTP]
U.S. Food and Drug Administration [FDA]
DNA repair pathways play a critical role in cellular homeostasis by repairing DNA damage induced by endogenous processes and xenobiotics. Isogenic chicken DT40 cell lines deficient in different DNA repair pathways can be used to identify genotoxic compounds and aid in characterizing the nature of the DNA damage induced. Two DNA repair-deficient cell lines with disrupted genes, Rad54/Ku70 or Rev3, were used to screen the Tox21 10K compound library. Possible genotoxicity was based on the presence of a significant increase in cytotoxicity in one or more of the DNA repair-deficient cell lines compared to that observed in the parental DNA repair-proficient cell line. CellTiter Glo viability assay (Promega, Madison, WI) was used to measure cell viability in these cells after compound treatment. This assay includes the data from the Rev3 mutant cell line.
Tox21 Assay Protocol Summary:
300 DT40 mutant cells in 5 uL/well were dispensed into white, solid-bottom 1536-well plates using a Multidrop Combi (ThermoFisher Scientific, Waltham, MA) dispenser. After the assay plates were incubated at 37 C/5% CO2 for approximately 0.5 hour, 23 nL of compounds dissolved in DMSO, positive controls or DMSO only was transferred into the assay plate by a pintool work station (Kalypsys, San Diego, CA). The assay plates were incubated at 37 C/5% CO2 for 40 hours. After 5 uL per well of CellTiter-Glo reagent was added into each well of the assay plates, the plates were incubated for 30 min at room temperature and the luminescence intensity of the plates was measured using a ViewLux (PerkinElmer, Shelton, CT) plate reader.
For the molecule `O=C(O)c1c(Cl)ccc(Cl)c1Cl`, the Potency result was “inactive”.

On to `O=C(COCCOCCOCC(=O)Nc1c(I)cc(I)c(C(=O)O)c1I)Nc1c(I)cc(I)c(C(=O)O)c1I`, for which the Potency result was “inactive”.

As for `O=c1[nH]c(=O)c2ccccc2o1`, the Potency result was “inactive”.

Take `CCCCCC1Nc2cc(C(F)(F)F)c(S(N)(=O)=O)cc2S(=O)(=O)N1` (stereo not given): the Potency result was “inactive”.

Regarding `Cc1ccccc1C`, the Potency entry was “inactive”.

In the case of `C=C[C@@H](C)CCC=C(C)C`, the Potency result was “inactive”.

With `CCC1COC(=O)O1` (stereo not given), the Potency entry is “inactive”.

Turning to `CCC(O)C(C)(C)C` (stereo not given), the Potency entry is “inactive”.

For `COc1cccc2sc(N)nc12`, the Potency result was “inactive”.

For `CC(=O)c1ccc2c(c1)CCCC2`, the Potency result is “inactive”.

Regarding `O=C1c2ccccc2-c2ccccc21`, the Potency entry is “inactive”.

For the molecule `O=C(/C=C/c1ccccc1)NCCO`, the Potency entry is “inactive”.

In the case of `Cc1cccc(Nc2ccncc2S(=O)(=O)NC(=O)NC(C)C)c1`, the Potency result is “inactive”.

As for `Cc1cccc(C(=O)O)c1[N+](=O)[O-]`, the Potency entry is “inactive”.

For the molecule `C=C[Si](C)(C)O[Si](C)(C)C=C`, the Potency result was “inactive”.

As to `C=CC(C)(O)CC/C=C(\C)CC` (stereo not given), the Potency entry was “inactive”.

`CC(C)SCc1ccco1`: the Potency entry is “inactive”.

On to `CCCCCCCCCCCCOC(C)=O`, for which the Potency entry was “inactive”.

Regarding `O=C(O)Cc1cccc(-c2cc(CCCCCCc3ccc(O[C@H]4O[C@H](CO)[C@@H](O)[C@H](O)[C@@H]4O)c(-c4cccc(CC(=O)O)c4)c3)ccc2O[C@H]2O[C@H](CO)[C@@H](O)[C@H](O)[C@@H]2O)c1`, the Potency entry is “inactive”.

Turning to `COC(OC)C(C)c1ccccc1` (stereo not given), the Potency result was “inactive”.

For `CC1=NN(c2ccc(S(=O)(=O)O)cc2)C(=O)C1N=Nc1ccccc1` (stereo not given), the Potency result is “inactive”.

As to `CCCCC[Si](OCC)(OCC)OCC`, the Potency result was “inactive”.

With `C1CCN2C[C@@H]3C[C@@H](CN4CCCC[C@@H]34)[C@H]2C1`, the Potency result was “inactive”.

On to `CO[Si](CCCCl)(OC)OC`, for which the Potency result is “inactive”.

Regarding `CCNC(=O)NCCCOc1cccc(CN2CCCCC2)c1`, the Potency result was “inactive”.

`CC(C)CCO`: the Potency result is “inactive”.

Regarding `CCC(C)(CCC(C)C)C(=O)[O-].CCC(C)(CCC(C)C)C(=O)[O-].[Zn+2]` (stereo not given), the Potency result is “inactive”.

On to `CNC(=O)NC`, for which the Potency entry is “inactive”.

Regarding `NC(=O)NC(=O)Cc1ccccc1`, the Potency entry was “inactive”.

Consider `CC(=O)N(CC(O)CO)c1c(I)c(C(=O)NCC(O)CO)c(I)c(C(=O)NCC(O)CO)c1I` (stereo not given), for which the Potency result is “inactive”.

In the case of `Cc1ccccc1OCC1CO1` (stereo not given), the Potency result was “inactive”.

Take `BrC/C=C/CBr`: the Potency entry is “inactive”.

Take `Nc1cc(C(=O)O)ccc1Cl`: the Potency entry was “inactive”.

Regarding `C[C@H](CCC(=O)NCC(=O)O)[C@H]1CC[C@H]2[C@@H]3[C@H](O)C[C@@H]4C[C@H](O)CC[C@]4(C)[C@H]3C[C@H](O)[C@]12C`, the Potency result is “inactive”.

Turning to `NS(=O)(=O)c1cc2c(cc1Cl)NC(CC1CCCC1)NS2(=O)=O` (stereo not given), the Potency entry was “inactive”.

`CCOC(=O)CCc1ccccc1`: the Potency result is “inactive”.

Turning to `CC(C)(C)c1ccc(C=O)cc1`, the Potency result was “inactive”.

With `CN[C@@H]1[C@@H](O)[C@@H](O[C@@H]2[C@H](O)[C@H](O[C@H]3OC(CN)=CC[C@H]3N)[C@@H](N)C[C@H]2N)OCC1(C)O` (stereo not given in full), the Potency result is “inactive”.

In the case of `CCOC(=O)CC(CC(=O)OCC)(OC(C)=O)C(=O)OCC`, the Potency entry was “inactive”.

As to `Cc1nc([N+](=O)[O-])cn1-c1ccc([N+](=O)[O-])cc1`, the Potency entry is “inactive”.

Source of the values: PubChem BioAssay (Tox21).
